Screening results from PubChem BioAssay.
HT1080NT lethal: qHTS for induction of synthetic lethality in tumor cells producing 2HG: qHTS for the HT-1080-NT fibrosarcoma cell line; HT-1080-NT fibrosarcoma viability, CellTiter-Glo ATP luminescence, 48 h; AID 686970, 2013; 360,000 compounds, 1.6% hits; Potency, µM (doses to about 46.1 µM), for inactives: top-dose activity, negative = less viability, hits mostly cytotoxic;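 further: NT is the 2HG producing partner of a matched IDH1 knockdown line; potency means the concentration at half of the fitted maximal effect; 0% = DMSO-treated cells and -100% = media-only wells without cells; nearly all actives have a fitted effect of over 55% in size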
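Viability by CellTiter-Glo luminescence after 48 h compound exposure at 37C of HT-1080-NT cells (750/well, RPMI, 5% FBS). % activity scaled between DMSO wells and medium-only wells, then curve-fitted and categorized by curve class.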
TDP1 cell CPT: qHTS for Inhibitors of human tyrosyl-DNA phosphodiesterase 1 (TDP1): qHTS in cells in presence of CPT | chicken DT40 Tdp1-/-;hTDP1 cells + 20 nM CPT, ATP luminescence, 48 h | 420,000 compounds, 12% hits | Potency, µM (highest dose often 46.2 µM), for inactives: at the highest dose activity change, negative = growth inhibition, most hits filed as inhibitors; further: potency means the concentration at half of the fitted maximal effect; nearly all actives have a fitted effect of over 55% in size
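Chicken DT40 Tdp1-/- cells complemented with human TDP1, 400 cells/well, exposed to compounds plus 20 nM camptothecin for at least 48 h at 37 C; viability read as ATP content by CellTiter-Glo luminescence.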
12-LOX inh: Primary qHTS assay for inhibitors of human arachidonate 12S-lipoxygenase (ALOX12): Round 2; Polyunsaturated fatty acid lipoxygenase ALOX12 (Homo sapiens), P18054; purified 12hLO, xylenol orange hydroperoxide absorbance; Potency, µM (highest dose often 108 µM), for the others: at the highest dose activity change, negative = inhibition, hits mostly inhibitors; 580,000 compounds, 1.1% hits; further: potency means the concentration at half of the fitted maximal effect
Target sequence (P18054 whole entry, looked up): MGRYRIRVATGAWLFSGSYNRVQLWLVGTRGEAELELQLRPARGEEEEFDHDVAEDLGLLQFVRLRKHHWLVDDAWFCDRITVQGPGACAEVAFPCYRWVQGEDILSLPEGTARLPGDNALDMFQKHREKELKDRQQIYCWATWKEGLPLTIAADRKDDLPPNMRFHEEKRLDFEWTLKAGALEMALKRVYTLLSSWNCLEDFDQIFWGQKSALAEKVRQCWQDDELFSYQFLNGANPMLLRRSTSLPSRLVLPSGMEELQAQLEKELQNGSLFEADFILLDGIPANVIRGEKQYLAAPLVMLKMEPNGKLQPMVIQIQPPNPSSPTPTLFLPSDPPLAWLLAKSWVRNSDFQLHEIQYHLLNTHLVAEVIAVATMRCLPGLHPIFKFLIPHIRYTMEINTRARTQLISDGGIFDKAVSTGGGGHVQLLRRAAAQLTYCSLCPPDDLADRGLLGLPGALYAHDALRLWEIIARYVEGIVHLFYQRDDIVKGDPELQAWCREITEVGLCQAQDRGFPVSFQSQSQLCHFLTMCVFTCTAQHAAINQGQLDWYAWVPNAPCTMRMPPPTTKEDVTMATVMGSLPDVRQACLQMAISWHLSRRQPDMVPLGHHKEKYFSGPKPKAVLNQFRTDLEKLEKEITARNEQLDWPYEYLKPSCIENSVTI
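Hydroperoxide product was detected by ferrous iron/xylenol orange as the 573 to 405 nm absorbance ratio. Arachidonic acid at 40 uM (final) was turned over for 30 min at room temperature by 150 nM human 12hLO, pH 7.0 Hepes buffer, after 15 min compound preincubation.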
IL1B secr inh: qHTS for Inhibitors of Inflammasome Signaling: IL-1-beta AlphaLISA Primary Screen; activity change, % at 57.5 µM; THP-1 LPS/ATP IL-1B secretion, AlphaLISA, 16 h; hits give low values; 360,000 compounds, 4.7% hits; in the data active means activity change below about -50%; inconclusive means mostly about -30% to -49%
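THP-1 cells pretreated 1 hr with compounds (up to 57.5 uM final), then stimulated with LPS (250 ng/mL final) plus ATP (1.25 mM final); secreted IL-1B measured by AlphaLISA after 16 hr, decreased signal indicating inhibition.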
TDP1 cell noCPT: qHTS for Inhibitors of human tyrosyl-DNA phosphodiesterase 1 (TDP1): qHTS in cells in absence of CPT; DT40 Tdp1-/- hTDP1 cells, no CPT, ATP luminescence, 48 h; Potency, µM (highest dose often 46.2 µM), without a hit: at the highest dose activity change, negative = growth inhibition, usual class: inhibitors; 420,000 compounds, 15% hits; further: potency means the concentration at half of the fitted maximal effect; nearly all actives have a fitted effect of over 55% in size
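Growth of hTDP1-complemented DT40 Tdp1-knockout cells is measured by ATP luminescence after at least 48 hr compound exposure at 37 °C, with DMSO substituting for the 20 nM CPT used in the parallel screen.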
HT1080 IDH1KD tx: qHTS for induction of synthetic lethality in tumor cells producing 2HG: qHTS for the HT-1080-IDH1KD cell line | HT-1080 IDH1 knockdown viability, ATP luminescence, 48 h | Potency, µM (highest dose often 46.1 µM), for the others: at the top dose activity, negative = toxicity, most hits filed as cytotoxic | 360,000 compounds, 2% hits | AID 686971, 2013;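 further: potency means the concentration at half of the fitted maximal effect; 0% = DMSO wells and -100% = cell-free medium wells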
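Using the IDH1-knockdown HT-1080 line run in the same batch and compound series as the NT line, viability after 48 h at 37 °C was determined by CellTiter-Glo luminescence and expressed as % activity.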
* marks the source's active call; other numbers are inactive results; [ ] = remark or other dose. This excerpt belongs to a sample that is enriched for hits. Unless noted, the call rests on the fitted dose curve; in most records, active means well fitted curve in the direction sought with a large enough effect; inconclusive means small, poorly fitted or top-dose-only effect, or another doubt; inactive means no such curve, though single readings can be large; an effect the other way counts as inactive or inconclusive. Unless noted, on the % scale 0 is the no-effect control and ±100 the full control effect.

c1ccc(CNc2ncnc3scc(-c4cccs4)c23)nc1 was read as HT1080NT lethal -1%, TDP1 cell CPT 10µM*, 12-LOX inh -11%, IL1B secr inh inconclusive, TDP1 cell noCPT 9.2µM* and HT1080 IDH1KD tx -1%.
Screening O=C(Cc1ccc(Br)cc1)Nc1nc2c(s1)CCCC2 returned 12-LOX inh -25%.
`Cc1nn(CC(=O)N2CCc3ccccc32)c(C)c1S(=O)(=O)N1CCCC(C(=O)NC2CC2)C1` (stereo unspecified) gave 12-LOX inh 3%.
Cc1cccc(C(=O)Nc2cccc(OCc3cc(=O)n4cc(C)sc4n3)c2)c1 was read as TDP1 cell CPT inconclusive, 12-LOX inh -22% and TDP1 cell noCPT inconclusive.
Screening CN(C)S(=O)(=O)c1cccc(C(=O)OCc2nc3ccccc3o2)c1 returned 12-LOX inh 14%.
For CN(c1ccccc1)S(=O)(=O)c1ccc(Cl)c(C(=O)Nc2nn[nH]n2)c1 the results were HT1080NT lethal -12%, TDP1 cell CPT 4%, 12-LOX inh inconclusive, IL1B secr inh 12, TDP1 cell noCPT 2% and HT1080 IDH1KD tx 8%.
For CC1COc2ccccc2N1S(=O)(=O)c1ccc(Cl)cc1 (stereo unspecified) the results were HT1080NT lethal -13%, TDP1 cell CPT -5%, 12-LOX inh 3%, IL1B secr inh 21, TDP1 cell noCPT 23µM* and HT1080 IDH1KD tx -25%.
COc1cccc(CNC(=O)C2CCN(Cc3cc4ccccc4n3Cc3ccccc3)CC2)c1OC was read as TDP1 cell CPT inconclusive, 12-LOX inh -11% and TDP1 cell noCPT inconclusive.
CS(=O)(=O)c1ccc(C(=O)N(Cc2ccccc2)c2ccccc2)cc1 was read as HT1080NT lethal -4%, TDP1 cell CPT inconclusive, 12-LOX inh inconclusive, IL1B secr inh 11, TDP1 cell noCPT inconclusive and HT1080 IDH1KD tx 10%.
`CC(C)c1nc2sc3c(NCc4ccco4)ncnc3c2c2c1COC(C)(C)C2` gave HT1080NT lethal -26%, TDP1 cell CPT 18µM*, 12-LOX inh 9%, IL1B secr inh inconclusive, TDP1 cell noCPT 23µM* and HT1080 IDH1KD tx inconclusive.
CC(CCc1ccco1)NC(=O)c1ccc(Cl)c(S(=O)(=O)NC2CC2)c1 (stereo unspecified) was read as 12-LOX inh -22%.
`CC(C)CC(NC(=O)C(C)NC(=O)OCc1ccccc1)c1ccccc1` (stereo unspecified) gave 12-LOX inh -37%.
For CCOC(=O)c1sc2nc(C)nc(NCc3ccccc3OC)c2c1C the results were HT1080NT lethal 2%, TDP1 cell CPT 23µM*, 12-LOX inh 12%, IL1B secr inh -30, TDP1 cell noCPT inconclusive and HT1080 IDH1KD tx 1%.
For Cc1cc(C)nc(NN2C(=O)/C(=C/c3ccccc3)SC2=S)n1 the results were HT1080NT lethal 7%, TDP1 cell CPT -26%, 12-LOX inh -5%, IL1B secr inh 3, TDP1 cell noCPT inconclusive and HT1080 IDH1KD tx 1%.
Screening O=C1NC(c2ccc3c(c2)OCO3)Nc2ccccc21 (stereo unspecified) returned HT1080NT lethal inconclusive, TDP1 cell CPT 23µM*, 12-LOX inh 0%, IL1B secr inh 41, TDP1 cell noCPT 16µM* and HT1080 IDH1KD tx 5%[9.24 µM].
For CS(=O)(=O)c1ccc(NC(=O)CN2C(=O)C3CCCCC3C2=O)cc1 (stereo unspecified) the results were HT1080NT lethal inconclusive, TDP1 cell CPT 16%, 12-LOX inh 204%, IL1B secr inh -9, TDP1 cell noCPT 14% and HT1080 IDH1KD tx 11%.
Screening COc1ccc(N2CCN(C(=O)c3c(C)oc4ncnc(N5CCCCC5)c34)CC2)cc1 returned TDP1 cell CPT inconclusive, 12-LOX inh inconclusive and TDP1 cell noCPT 15µM*.
Screening Cc1cccc(N(Cc2ccccc2)C(=O)c2ccc(S(C)(=O)=O)cc2)c1 returned HT1080NT lethal 0%, TDP1 cell CPT 16µM*, 12-LOX inh inconclusive, IL1B secr inh 0, TDP1 cell noCPT inconclusive and HT1080 IDH1KD tx 0%.
`Cc1cc(C(=O)CN2C(=O)C3CC=CCC3C2=O)c(C)n1-c1ccccc1` (stereo unspecified) gave HT1080NT lethal -8%, TDP1 cell CPT 23µM*, 12-LOX inh -2%, IL1B secr inh 0, TDP1 cell noCPT 23µM* and HT1080 IDH1KD tx -12%.
Cc1noc(/C=C/c2ccccc2F)c1S(=O)(=O)N1CCC(C(=O)NCC(C)c2ccccc2)CC1 (stereo unspecified) was read as TDP1 cell CPT -12%, 12-LOX inh -19% and TDP1 cell noCPT -28%.
For O=C(COc1cc2oc(=O)cc(-c3ccccc3)c2cc1Cl)NCc1cccnc1 the results were 12-LOX inh 4%.
For CC1CCCN(C(=O)C2CCN(c3nc(-c4ccccc4)nc4c3CCC4)CC2)C1 (stereo unspecified) the results were HT1080NT lethal 6%, TDP1 cell CPT inconclusive, 12-LOX inh inactive, IL1B secr inh -20, TDP1 cell noCPT 23µM* and HT1080 IDH1KD tx 17%.
O=C(CCl)c1ccc2[nH]c(=O)oc2c1 was read as HT1080NT lethal 1%, TDP1 cell CPT 2.6µM*, 12-LOX inh inconclusive, IL1B secr inh inconclusive, TDP1 cell noCPT 3.3µM* and HT1080 IDH1KD tx -2%.
For CCc1nc2c(OCc3ccccc3)cccn2c1N(C)C(=O)COc1ccccc1 the results were HT1080NT lethal 0%, TDP1 cell CPT 23µM*, 12-LOX inh -3%, IL1B secr inh 14, TDP1 cell noCPT inconclusive and HT1080 IDH1KD tx -14%.
Screening CCc1c(C)nc2ncnn2c1N1CCCC(C(=O)NCc2ccc3c(c2)OCO3)C1 (stereo unspecified) returned HT1080NT lethal -5%[9.24 µM], TDP1 cell CPT inconclusive, 12-LOX inh -2%, IL1B secr inh 7, TDP1 cell noCPT 21µM* and HT1080 IDH1KD tx -9%.
`COc1ccc(NC(=O)c2ccc3c(c2)n(C)c(=O)n3C)cc1` gave HT1080NT lethal 2%, TDP1 cell CPT -29%, 12-LOX inh inconclusive, IL1B secr inh -56*, TDP1 cell noCPT -15% and HT1080 IDH1KD tx -2%.
